This is a sample that favours compounds with a hit; in the whole collection about 2.9% have one here.
DRD3 agonist: activates the human D3 dopamine receptor; 410,000 compounds, 0.58% hits; P35462; D3R DiscoveRx beta-arrestin cells, luminescence, 90 min; max activation, %; in the data active = max activation above about 30%; note: 0% is about no effect
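Agonist-mode cell screen: cells plated at 1500/well and incubated overnight at 37 °C, then exposed to library compounds for 90 min at 37 °C. Detection reagent was added for 30–60 min at room temperature, and luminescence was read.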
IDH1 R132H inh: human IDH1 R132H inhibition | O75874 | IDH1-R132H enzyme, NADPH consumption, diaphorase/resazurin fluorescence | Potency, µM (doses to about 76.6 µM), for inactives: at the top dose activity change, negative = inhibition, actives largely listed as inhibitors | 390,000 compounds, 0.093% hits; note: potency is the fitted concentration of half-maximal effect; % is set by controls: 0 for no effect and ±100 for the full control effect; nearly all actives have a fitted effect of over 65% in size
Target sequence (O75874 whole entry R132H, stated change not applied): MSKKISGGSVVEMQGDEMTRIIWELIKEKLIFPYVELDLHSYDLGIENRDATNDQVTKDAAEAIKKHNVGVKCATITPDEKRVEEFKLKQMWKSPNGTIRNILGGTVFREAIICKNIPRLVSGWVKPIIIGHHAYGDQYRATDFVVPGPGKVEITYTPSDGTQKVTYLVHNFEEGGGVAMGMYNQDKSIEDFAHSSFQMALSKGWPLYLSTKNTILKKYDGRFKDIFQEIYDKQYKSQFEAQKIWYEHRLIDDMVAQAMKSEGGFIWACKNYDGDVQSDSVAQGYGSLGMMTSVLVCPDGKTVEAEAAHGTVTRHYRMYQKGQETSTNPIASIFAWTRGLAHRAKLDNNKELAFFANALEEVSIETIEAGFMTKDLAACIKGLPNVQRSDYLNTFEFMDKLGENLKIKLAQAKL
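IDH1-R132H (0.5 ug/mL dispensed) in pH 7.5 Tris buffer was preincubated 30 min with compound, then given a substrate mix of 0.016 mM NADPH and 2 mM alpha-KG for 80 min at room temperature; remaining NADPH was read by diaphorase/resazurin fluorescence.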
Integrin act MD: activators of alpha7 integrin expression for muscular dystrophy; alpha7betagal myoblasts, beta-gal FDG fluorescence, 48 h; Potency, µM (top dose mostly 38.3 µM), for inactives: at the highest dose activation, usual class: activators; 350,000 compounds, 0.064% hits; AID 624291;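 note: potency is the fitted concentration of half-maximal effect; 100% = response of the positive control SU9516; nearly all actives have a fitted effect of over 60% in size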
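Alpha7betagal+/- myoblasts (passage 13) were plated 16-24 hr, then exposed to compounds (1:260 dilution of DMSO stock) for 48 hours at 37C. After MPER lysis, β-galactosidase reporter activity was read as FDG fluorescence (ex 480/em 540) after 30 minutes.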
D3 antag: blocks the human D3 dopamine receptor | P35462 | D3R cells, DiscoveRx beta-arrestin luminescence, antagonist mode; hits give low values | max response, negative = inhibition, % | 360,000 compounds, 2.5% hits | AID 652054; in the data active = max response below about -50%; inconclusive = no clear call, values can overlap the other calls; note: % is set by controls: 0 for no effect and ±100 for the full control effect
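Cells expressing the human receptor were seeded at 1500 cells/well, incubated overnight at 37 degrees C in 5% CO2, then exposed to library compounds with dopamine controls for 90 minutes at 37 degrees C before luminescent detection.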
B2AR arrestin: beta2AR (human) beta-arrestin recruitment activity | beta-arrestin recruitment to beta2AR, cell-based reporter | 330,000 compounds, 0.02% hits | AID 492947 | P07550 | Potency, µM (series often up to 46.1 µM), for inactives: at the highest dose activation, hits mostly activators;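 note: potency is the fitted concentration of half-maximal effect; 0% = DMSO controls and full agonism = EC100 isoproterenol or metaproterenol; nearly all actives have a fitted effect of over 65% in size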
An asterisk follows results filed as active; [ ] = another dose, or the depositor's remark. Unless noted, calls come from the whole dose curve; as a rule, active = well fitted curve in the direction sought with a large enough effect; inconclusive = small, poorly fitted or top-dose-only effect, or another doubt; inactive = no such curve, though single readings can be large; an effect the other way counts as inactive or inconclusive.

For Cc1[nH]c2ccccc2c1C(O)CN1CCN(c2cccc(C(F)(F)F)c2)CC1 (configuration not stated) the results were DRD3 agonist -10, IDH1 R132H inh 0%, Integrin act MD -60%, D3 antag -74* and B2AR arrestin 0%.
For CC(=O)NC1C(=O)N(CCN2CCOCC2)c2ccc(Br)cc21 (configuration not stated) the results were DRD3 agonist -2, IDH1 R132H inh inconclusive, Integrin act MD 0%, D3 antag -6 and B2AR arrestin -1%.
Cc1ccccc1N=CC1=C(O)c2ccccc2C1=O was read as DRD3 agonist -10, IDH1 R132H inh 4%, Integrin act MD inconclusive, D3 antag -19 and B2AR arrestin 0%.
For CCN(CC)S(=O)(=O)c1cc(NC(=O)CSc2nc3c(cc2C#N)C(=O)CC(C)(C)C3)ccc1C the results were DRD3 agonist 34*, IDH1 R132H inh -2%, Integrin act MD 20%, D3 antag 12 and B2AR arrestin 0%.
For C=C1CCC2C(C)(C)[C@H](O)CC[C@@]2(C)[C@@H]1COc1cc(=O)oc2ccccc12 (some centres not stated) the results were DRD3 agonist 19, IDH1 R132H inh 8%, Integrin act MD 10%, D3 antag 32 and B2AR arrestin -1%.
Screening O=C1NC(=Nc2ccccc2)S/C1=C\c1cccn1-c1ccccc1 returned DRD3 agonist -5, IDH1 R132H inh -8%, Integrin act MD 4%, D3 antag -70* and B2AR arrestin -1%.
`Cc1[nH]c2ccccc2c1/C=N/NC(=O)c1cc(C(C)(C)C)[nH]n1` gave DRD3 agonist -43, IDH1 R132H inh 6%, Integrin act MD -23%, D3 antag -59* and B2AR arrestin 0%.
Screening COC(=O)c1cc(=O)nc2sc3ccccc3n12 returned DRD3 agonist 0, IDH1 R132H inh -2%, Integrin act MD 14%, D3 antag -51* and B2AR arrestin -1%.
`O=c1cc(CN2CCN(c3ccccn3)CC2)nc2sccn12` gave DRD3 agonist 1, IDH1 R132H inh 8%, Integrin act MD 12%, D3 antag -9 and B2AR arrestin 0%.
Screening COc1cc(-c2ccc3oc(-c4cccc(C)c4)c(C#CC4(O)CCCCC4)c3c2)cc(OC)c1OC returned DRD3 agonist 42*, IDH1 R132H inh -2%, Integrin act MD 8%, D3 antag 10 and B2AR arrestin 0%.
Screening Cc1ccc(Sc2ccc(/C=N/O)cc2[N+](=O)[O-])cc1 returned DRD3 agonist -13, IDH1 R132H inh -7%, Integrin act MD -25% and D3 antag -69*.
`Cc1cccc(C)c1OCC(=O)Nc1nc(-c2ccc(Br)cc2)ns1` gave DRD3 agonist 10 and IDH1 R132H inh -5%.
For O=C(Nc1nc(-c2ccccn2)cs1)c1cc(S(=O)(=O)N2CCOCC2)ccc1F the results were DRD3 agonist -28, IDH1 R132H inh -4%, Integrin act MD -53%, D3 antag -77* and B2AR arrestin 0%.
For Cc1ccc(-c2c(CN3CCN(c4cccc(C)c4)C(C)C3)csc2C)cc1 (configuration not stated) the results were DRD3 agonist -4 and IDH1 R132H inh 33%.
Screening O=Cc1cccc(OCc2cn(CC(=O)c3ccc(O)cc3)nn2)c1 returned DRD3 agonist -12, IDH1 R132H inh 11%, Integrin act MD 18% and D3 antag -53*.
Screening Cc1c(CCC(=O)N2CCC(C(=O)O)CC2)c(=O)oc2cc3oc4c(c3cc12)CCCC4 returned DRD3 agonist 42*, IDH1 R132H inh -6%, Integrin act MD -2%, D3 antag 96 and B2AR arrestin 0%.
Screening S=C(NCc1ccccc1)NCC1COc2ccccc2O1 (configuration not stated) returned DRD3 agonist -36, IDH1 R132H inh 5%, Integrin act MD 13%, D3 antag -17 and B2AR arrestin 0%.
For Cc1ccc(-n2nc3cc(C)c(NC(=O)COc4ccccc4)cc3n2)cc1 the results were DRD3 agonist 0 and IDH1 R132H inh -9%.
N#C/C(=C/c1ccc(N2CCCCCC2)o1)c1ccc(Cl)cc1 was read as DRD3 agonist -26, IDH1 R132H inh 11%, Integrin act MD -65%, D3 antag -64* and B2AR arrestin -1%.
For O=C1c2ccccc2C(=O)C1c1ccncc1 the results were DRD3 agonist -5, IDH1 R132H inh 2%, Integrin act MD 21%, D3 antag -11 and B2AR arrestin 0%.
CC(C)Cn1c(N)c(C(=O)COC(=O)/C=C/c2cccs2)c(=O)n(C)c1=O was read as DRD3 agonist 33*, IDH1 R132H inh 11%, Integrin act MD -48%, D3 antag 1 and B2AR arrestin -1%.
COc1cc(CNCCc2c[nH]c3ccccc23)ccc1OCc1ccccc1F was read as DRD3 agonist -18, IDH1 R132H inh 6%, Integrin act MD -58%, D3 antag -56* and B2AR arrestin 0%.
Screening CC(C)N(C(=O)Cn1cc(S(=O)(=O)Cc2ccc(Br)cc2)c2ccccc21)C(C)C returned DRD3 agonist 4 and IDH1 R132H inh -19%.
`COc1ccc(CNC(=O)c2cccn2-c2nnc(N3CCCCC3)s2)c(OC)c1` gave DRD3 agonist -10 and IDH1 R132H inh 0%.
CC1CCN(Cc2nnnn2CCCC(=O)N(C)C2CCOC2)CC1 (configuration not stated) was read as DRD3 agonist 2, IDH1 R132H inh -10%, Integrin act MD -11%, D3 antag -6 and B2AR arrestin 0%.
`CCCCCCc1cc2cc(-c3nnc(-c4ccccc4O)o3)c(=O)oc2cc1O` gave DRD3 agonist 15, IDH1 R132H inh 2%, Integrin act MD -36%, D3 antag 45 and B2AR arrestin 0%.
O=C(Nc1cccc(Br)c1)c1cc(S(=O)(=O)N2CCCCC2)c[nH]1 was read as DRD3 agonist -5 and IDH1 R132H inh 23%.
Cc1ccc(C(=O)N2CCN(CCNC(=O)C(=O)Nc3ccc(Cl)cc3)CC2)cc1 was read as DRD3 agonist -22, IDH1 R132H inh 22%, Integrin act MD 11%, D3 antag -61* and B2AR arrestin -1%.
`NC(=O)CC[C@@H]1NC(=O)[C@H](CO)NC(=O)c2cc([N+](=O)[O-])cc(I)c2OCC[C@@H](C(N)=O)NC1=O` gave DRD3 agonist 7, IDH1 R132H inh 3%, Integrin act MD 26%, D3 antag -3 and B2AR arrestin -1%.
`Cc1ccc(NC(=O)C(Cc2ccccc2)n2cccc2)c(C)c1` (configuration not stated) gave DRD3 agonist 11 and IDH1 R132H inh -11%.
For COc1ccc2c(CN3CCN(c4ccccc4OC)CC3)cc(=O)oc2c1 the results were DRD3 agonist -18 and D3 antag inconclusive.
